PubChem BioAssay AID1159580 (chemical genetic matrix, 2015)
The whole screen tested about 5,500 compounds, of which about 2,000 (36%) were called active. About 18% were inconclusive and are not listed. Cut-off read from the data, not from the text of the source: active = normalized growth mostly below about 0.91 (no sharp cut-off); inconclusive = no clear call, values can overlap the other calls; inactive = mostly above about 0.92. The list shows a part of the results.

Assay: chemical genetic growth profiling, strain panel (AID 1159580);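 note: tested at 20 µM; growth read once vehicle control cultures reached saturation at 30 °C; 1 = growth at the plate median or of vehicle wells; lower values mean less growth of the strain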
Settings: growth OD

Measured: normalized growth

O=C(O)c1cc2ccccc2[nH]1
inactive: S. cerevisiae deletion strains, locus YJR075W, strain HOC1, active compounds read low 1.01 | S. cerevisiae deletion strains, locus YKL009W, strain mrt4, active compounds read low 0.991 | S. cerevisiae deletion strains, locus YKL068W, active compounds read low 1 | S. cerevisiae deletion strains, locus YKL085W, strain MDH1 (second series), active compounds read low 1.02 | S. cerevisiae deletion strains, locus YKL085W, strain MDH1, active compounds read low 1.02 | S. cerevisiae deletion strains, locus YKL160W, strain elf1, active compounds read low 0.972 | S. cerevisiae deletion strains, locus YKL190W, strain CNB1, active compounds read low 1 | S. cerevisiae deletion strains, locus YKR001C, strain vps1, active compounds read low 1.02 | S. cerevisiae deletion strains, locus YKR026C, strain gcn3, active compounds read low 0.961 | S. cerevisiae deletion strains, locus YKR091W, strain srl3, active compounds read low 0.98 | S. cerevisiae deletion strains, locus YLL001W, strain dnm1, active compounds read low 0.974 | S. cerevisiae deletion strains, locus YLL026W, active compounds read low 1 | S. cerevisiae deletion strains, locus YLL041C, strain sdh2, active compounds read low 0.989 | S. cerevisiae deletion strains, locus YLR027C, strain aat2, active compounds read low 0.993 | S. cerevisiae deletion strains, locus YLR039C, strain RIC1, active compounds read low 1.01 | S. cerevisiae deletion strains, locus YLR058C, strain SHM2, active compounds read low 1.01 | S. cerevisiae deletion strains, locus YLR102C, strain apc9, active compounds read low 1.02 | S. cerevisiae deletion strains, locus YLR113W, strain HOG1, active compounds read low 0.95 | S. cerevisiae deletion strains, locus YLR221C, strain rsa3, active compounds read low 0.989 | S. cerevisiae deletion strains, locus YLR258W, strain gsy2, active compounds read low 0.989 | S. cerevisiae deletion strains, locus YLR262C, strain YPT6 (second series), active compounds read low 0.991 | S. cerevisiae deletion strains, locus YLR262C, strain YPT6, active compounds read low 1.05 | S. cerevisiae deletion strains, locus YLR268W, strain sec22, active compounds read low 1.01 | S. cerevisiae deletion strains, locus YLR320W, strain mms22, active compounds read low 1.01 | S. cerevisiae deletion strains, locus YLR330W, strain CHS5, active compounds read low 1.01 | S. cerevisiae deletion strains, locus YLR342W, strain FKS1 (second series), active compounds read low 0.993 | S. cerevisiae deletion strains, locus YLR342W, strain FKS1, active compounds read low 0.991 | S. cerevisiae deletion strains, locus YLR357W, strain rsc2, active compounds read low 0.983 | S. cerevisiae deletion strains, locus YLR370C, strain arc18, active compounds read low 0.989 | S. cerevisiae deletion strains, locus YLR371W, strain rom2, active compounds read low 1.01 | S. cerevisiae deletion strains, locus YLR384C, strain iki3, active compounds read low 0.976 | S. cerevisiae deletion strains, locus YLR418C, strain cdc73, active compounds read low 1.01 | S. cerevisiae deletion strains, locus YML016C, strain PPZ1, active compounds read low 1.01 | S. cerevisiae deletion strains, locus YML032C, strain rad52, active compounds read low 1 | S. cerevisiae deletion strains, locus YML120C, strain ndi1, active compounds read low 0.979 | S. cerevisiae deletion strains, locus YML124C, strain tub3, active compounds read low 1.01 | S. cerevisiae deletion strains, locus YMR058W, strain fet3, active compounds read low 0.975 | S. cerevisiae deletion strains, locus YMR078C, strain ctf18, active compounds read low 1.02 | S. cerevisiae deletion strains, locus YMR125W, strain sto1, active compounds read low 0.941 | S. cerevisiae deletion strains, locus YMR129W, active compounds read low 0.987 | S. cerevisiae deletion strains, locus YMR205C, strain PFK2, active compounds read low 1.02 | S. cerevisiae deletion strains, locus YMR223W, strain ubp8, active compounds read low 1.01 | S. cerevisiae deletion strains, locus YMR231W, strain pep5, active compounds read low 1 | S. cerevisiae deletion strains, locus YMR263W, strain SAP30, active compounds read low 1.01 | S. cerevisiae deletion strains, locus YMR307W, strain GAS1, active compounds read low 1.04 | S. cerevisiae deletion strains, locus YNL067W, strain RPL9B, active compounds read low 1.01 | S. cerevisiae deletion strains, locus YNL071W, strain lat1, active compounds read low 0.986 | S. cerevisiae deletion strains, locus YNL128W, strain TEP1, active compounds read low 1 | S. cerevisiae deletion strains, locus YNL153C, strain GIM3, active compounds read low 1.01 | S. cerevisiae deletion strains, locus YNL183C, strain NPR1, active compounds read low 0.915 | S. cerevisiae deletion strains, locus YNL209W, strain ssb2, active compounds read low 0.984 | S. cerevisiae deletion strains, locus YNL233W, strain BNI4, active compounds read low 1 | S. cerevisiae deletion strains, locus YNL248C, strain rpa49, active compounds read low 0.954 | S. cerevisiae deletion strains, locus YNL250W, strain rad50, active compounds read low 1 | S. cerevisiae deletion strains, locus YNL271C, strain bni1, active compounds read low 1.01 | S. cerevisiae deletion strains, locus YNL298W, strain CLA4, active compounds read low 1 | S. cerevisiae deletion strains, locus YNL307C, strain MCK1, active compounds read low 1.02 | S. cerevisiae deletion strains, locus YNL322C, strain KRE1 (second series), active compounds read low 0.979 | S. cerevisiae deletion strains, locus YNL322C, strain KRE1, active compounds read low 1.02 | S. cerevisiae deletion strains, locus YNR049C, strain mso1, active compounds read low 0.983 | S. cerevisiae deletion strains, locus YNR052C, strain pop2, active compounds read low 1.02 | S. cerevisiae deletion strains, locus YOL006C, strain TOP1, active compounds read low 1.04 | S. cerevisiae deletion strains, locus YOL012C, strain htz1 1.07 | S. cerevisiae deletion strains, locus YOL147C, strain pex11, active compounds read low 1.01 | S. cerevisiae deletion strains, locus YOR001W, strain rrp6, active compounds read low 0.963 | S. cerevisiae deletion strains, locus YOR061W, strain CKA2, active compounds read low 1.01 | S. cerevisiae deletion strains, locus YOR069W, strain VPS5, active compounds read low 0.991 | S. cerevisiae deletion strains, locus YOR070C, strain gyp1, active compounds read low 0.999 | S. cerevisiae deletion strains, locus YOR080W, strain dia2, active compounds read low 0.99 | S. cerevisiae deletion strains, locus YOR083W, strain WHI5, active compounds read low 0.967 | S. cerevisiae deletion strains, locus YOR106W, strain vam3, active compounds read low 0.972 | S. cerevisiae deletion strains, locus YOR136W, strain idh2, active compounds read low 1.02 | S. cerevisiae deletion strains, locus YOR144C, strain elg1, active compounds read low 1.02 | S. cerevisiae deletion strains, locus YOR184W, strain ser1, active compounds read low 1 | S. cerevisiae deletion strains, locus YOR231W, strain MKK1, active compounds read low 0.995 | S. cerevisiae deletion strains, locus YOR265W, strain rbl2, active compounds read low 0.991 | S. cerevisiae deletion strains, locus YOR270C, strain vph1, active compounds read low 0.974 | S. cerevisiae deletion strains, locus YOR290C, strain snf2, active compounds read low 0.955 | S. cerevisiae deletion strains, locus YOR316C, strain cot1, active compounds read low 1.02 | S. cerevisiae deletion strains, locus YPL051W, strain arl3, active compounds read low 0.979 | S. cerevisiae deletion strains, locus YPL055C, strain LGE1, active compounds read low 0.998 | S. cerevisiae deletion strains, locus YPL078C, strain atp4, active compounds read low 0.948 | S. cerevisiae deletion strains, locus YPL106C, strain sse1, active compounds read low 0.972 | S. cerevisiae deletion strains, locus YPL240C, strain hsp82, active compounds read low 0.997 | S. cerevisiae deletion strains, locus YPL241C, strain CIN2, active compounds read low 1.06 | S. cerevisiae deletion strains, locus YPL256C, strain CLN2, active compounds read low 1 | S. cerevisiae deletion strains, locus YPR119W, strain clb2, active compounds read low 1 | S. cerevisiae deletion strains, locus YPR141C, strain kar3, active compounds read low 0.996 | S. cerevisiae deletion strains, locus YPR163C, strain tif3, active compounds read low 1.01 | S. cerevisiae deletion strains, locus YPR167C, strain met16, active compounds read low 1.02 | S. cerevisiae deletion strains, strain wtn01, active compounds read low 1.01 | S. cerevisiae strains, strain wild type, active compounds read low 0.994
